# In PubChem BioAssay AID492998 (Southern Research Specialized Biocontainment Screening …, 2010):
# The whole screen tested about 2,300 compounds, of which about 550 (24%) were called active. How the calls were made is not given here. These entries were drawn from the full list. Results with a measured potency or affinity are listed apart.
# Experiment: Vero E6 cell cytotoxicity, dose response, cytotoxicity control for non-replicating M. tuberculosis project, secondary assay (AID 492998)
# Conditions: series mostly up to 20 µM
row,Structure (SMILES),outcome
1,CC(/C=C/c1ccco1)=N\NC(=O)c1cccc(Cl)c1,inactive
2,CN(C)CC/C=C1/c2ccc(F)cc2Sc2ccc(Cl)cc21,inactive
3,O=C(COC(=O)c1ccc(Cl)s1)c1ccc[nH]1,inactive
4,O=C(NC(=S)Nn1cnc2c(cnn2-c2ccccc2)c1=O)c1ccccc1,inactive
5,CC(NC(=O)c1cc([N+](=O)[O-])cc([N+](=O)[O-])c1)c1ccc(-n2ccnc2)cc1 (stereo not drawn),inactive
6,Cc1cccc(C)c1NC(=O)c1sc(N)nc1-c1ccccc1,inactive
7,O=C(COC(=O)Cc1ccc(Br)cc1)Nc1ccc(N2CCOCC2)cc1,inactive
8,O=C(COC(=O)c1cc2ccccc2oc1=O)Nc1ccc(F)cc1F,inactive
9,Clc1ccc(OC2CCN(Cc3nc(CC4CC4)no3)CC2)cc1,inactive
10,CCOC(=O)CCSc1n[nH]c(=S)s1,inactive
11,C(=C\c1ccccc1)/CSc1nc2ncccc2[nH]1,inactive
12,CC(C)=CCN1CCN(Cc2cn(C(C)C)c3ccccc23)CC1CCO (stereo not drawn),inactive
13,Cc1ccc(/C=C2\SC(N3CCCC3)=NC2=O)cc1,inactive
14,CC(C)N1C(=O)NC(=O)C2(Cc3cc([N+](=O)[O-])ccc3N(C)C2c2ccccc2)C1=O (stereo not drawn),inactive
15,Cc1ccc(OCC(=O)Nc2ccc([N+](=O)[O-])cc2)cc1,inactive
16,Cc1ccc(NC(=O)COCC(=O)Nc2ccc(C)cc2)cc1,inactive
17,O=C(N/N=C/C=C/c1ccccc1[N+](=O)[O-])c1ccncc1,inactive

row,Structure (SMILES),outcome
1,O=[N+]([O-])c1c(Nc2ccccn2)cc(Cl)c2nonc12,inactive
2,COc1cc(Cl)cc(/C=N/NC(N)=O)c1O,inactive
3,NC(N)=N/N=C/c1cccc([N+](=O)[O-])c1O,inactive
4,O=C(N/N=C/c1cccc([N+](=O)[O-])c1O)c1cccs1,inactive
5,O=C(NNc1nc2ccccc2s1)Nc1ccc(F)cc1,inactive
6,CC1CCC/C(=C\Nc2ccc(C(=O)O)c(O)c2)C1=O (stereo not drawn),inactive
7,Oc1ccccc1Nc1nc(NCC2CCCO2)c2ccccc2n1 (stereo not drawn),inactive
8,CCSc1nsc(NC(=O)Nc2ccc(F)cc2F)n1,inactive
9,Clc1ccc(OCCCCN2CCc3ccccc3C2)cc1,inactive
10,COc1ccc(CC(=O)Nc2nccs2)cc1OC,inactive
11,COc1ccc(CCNc2cc(-c3ccccc3)nc3ncnn23)cc1,inactive
12,CCOC(=O)Cn1c(C)c(Br)c(=O)c2cccc(C)c21,inactive
13,FC(F)(F)c1nc(SCc2ccc(Cl)cc2Cl)n[nH]1,inactive
14,CC1CCCN(CCC(=O)c2ccc(Br)cc2)C1 (stereo not drawn),inactive
15,CNc1nnc(Sc2ncccc2[N+](=O)[O-])s1,inactive
16,CN(CC(=O)Nc1ccc(C#N)cc1)Cc1ccc(Cl)c(Cl)c1,inactive
